# Assay results: PubChem BioAssay (NCATS)
# Results filed as inconclusive are left out. Where a call stands in place of a potency, no number is given. Calls of active or inactive are those of the source. The call rests on the fitted dose curve; in most records, active means well fitted inhibition curve with a large enough effect; inconclusive means small, poorly fitted or top-dose-only effect; inactive means flat fitted curve, though single readings scatter.
# Biological target: Calcium and integrin-binding protein 1 (Homo sapiens) (UniProt Q99828)
# Sequence (Q99828 whole entry, looked up): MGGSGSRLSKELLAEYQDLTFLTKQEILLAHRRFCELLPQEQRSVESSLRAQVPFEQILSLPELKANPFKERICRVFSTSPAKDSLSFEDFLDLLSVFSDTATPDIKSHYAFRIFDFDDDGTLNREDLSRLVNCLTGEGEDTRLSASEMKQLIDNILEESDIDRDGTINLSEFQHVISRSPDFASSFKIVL
# Assay: Primary qHTS for Identification of Calcium Integrin Binding Protein 1 (CIB1) Competitor (AID 1508620);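 further: GST tagged CIB1 binding a fluorescein labelled alphaIIb integrin peptide tracer; top concentration of the series differs between compounds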
# Conditions: CIB1-GST / FITC-alphaIIb peptide fluorescence polarization; series mostly up to 114 µM
# Outline: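 Fluorescence polarization competition: CIB1-GST (1 uM final) preincubated with compound 15 min at room temperature, then FITC-labeled alphaIIb peptide (100 nM final) added for another 15 min. Polarization read at Ex 480/Em 540.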
row,SMILES,Potency
1,COc1cccc(-n2cnc3cc(C(=O)N4CCCCC4)ccc32)c1,inactive
2,O=C1CCc2cc(S(=O)(=O)Nc3cccc(Oc4ccccc4)c3)ccc2N1,inactive
3,Cc1cccc(-c2csc(N3CCC(C(N)=O)CC3)n2)c1,inactive
4,COc1ccc(-c2cncc(NC(=O)c3cccs3)c2)cc1OC,inactive
5,N[C@@H](Cc1ccccc1)C(=O)Nc1ccc(Cl)cc1C(=O)c1ccc[nH]1,inactive
6,Cc1ccnc(NC(=S)N2CC3CN(c4ncc(C(F)(F)F)cc4Cl)CC3C2)c1 (stereo not given),inactive
7,Nc1ccc(S(=O)(=O)N2CCN(S(=O)(=O)c3ccc4c(c3)OCCO4)CC2)cc1,inactive
8,COc1cc(O)c([C@H](CC(=O)N2CC(C)CC(C)C2)c2ccc3c(c2)OCO3)c(OC)c1 (stereo not given in full),inactive
9,COc1ccc(C2Nc3ccccc3C(=O)N2Cc2ccccc2)cc1COc1cccc(C)c1 (stereo not given),inactive
10,O=C(OCC#CCSc1nnc(-c2ccco2)o1)c1ccc(F)cc1,inactive
11,COc1ccc(C2NC(=O)c3ccccc3N2)cc1COc1ccc(NC(C)=O)cc1 (stereo not given),inactive
12,N#Cc1nonc1-c1ccccc1,inactive
13,O=C1CCCC2=C1C(c1cccc(Cl)c1)N=C(Nc1nc3ccccc3o1)N2 (stereo not given),inactive
14,Cc1ccc(NS(=O)(=O)c2cc3c(cc2NC(C)C)NC(=O)CC3)cc1C,inactive
15,NC(=O)c1c(-c2ccccc2)no[n+]1[O-],inactive
16,Oc1cc(NCCc2cccnc2)cc2cccnc12,inactive
17,CC(C)(NC(=O)Nc1ccccc1Cl)C(=O)N1CCC(C(=O)O)CC1,inactive
18,O=P(c1ccccc1)(c1ccccc1)c1cnc2ccccn12,inactive
19,CN(C)[S+](=O)([O-])c1ccc(-c2ccc(=O)n(CC(=O)NCCc3ccccc3)n2)cc1,inactive
20,O=[S+]([O-])(c1c(F)cccc1F)N1CCN([S+](=O)([O-])c2c(F)c(F)c(F)c(F)c2F)CC1,inactive

row,SMILES,Potency
1,COc1ccc(-c2nnc3n2N=C(c2cc(OC)ccc2OC)CS3)c(OC)c1,inactive
2,C/C(=C\c1ccsc1)C1Nc2cccc3cccc(c23)N1,inactive
3,CN(Cc1ccco1)c1ncnc2ccc(-c3ccc4c(ccn4C)c3)cc12,inactive
4,CC(C)c1ccccc1-c1nccc(NCc2ccc(-c3ccnc(C(F)(F)F)c3)cc2)n1,inactive
5,NCCC(=O)Nc1cccc(-c2nn3c(=O)cc(N4CCNCC4)nc3s2)c1,inactive
6,O=S(=O)(Nc1nccs1)c1ccc(NCc2cccc(O)c2)cc1,inactive
7,CCOC(=O)c1ccoc1-c1ccc2ncnc(NCc3ncc[nH]3)c2c1,inactive
8,Nc1ccc2c(c1)S(=O)(=O)NC2=O,inactive
9,COc1cc(O)c(C(CC(=O)N2CCCC2)c2ccc3c(c2)OCO3)c(OC)c1 (stereo not given),inactive
10,c1nc(NCC2CCCCO2)c2cc(-c3ccc4c(c3)OCO4)ccc2n1 (stereo not given),inactive
11,O=Cc1nc(Nc2cc(F)cc(F)c2)nc(NC2CCCC2)n1,inactive
12,N#Cc1cccc(NC(=O)Nc2nnc(-c3ccncc3)s2)c1,inactive
13,O=C(O)c1ccc(-n2cccc2/C=C2\SC(=O)N(Cc3ccc(Br)cc3)C2=O)cc1,inactive
14,Cc1ccc(CN(C)c2ncnc3ccc(-c4ccc(C(=O)O)o4)cc23)o1,inactive
15,Cc1cc(C)nc(NC(=S)N2CCN(c3ncccc3Cl)CC2)c1,inactive
16,CC(C)(C#CCSc1nnc(-c2cccc3ccccc23)o1)OC(=O)c1ccc(F)cc1,inactive
17,CCOC(=O)c1ccoc1-c1ccc2ncnc(NCc3csc(C)n3)c2c1,inactive
18,Cc1ccc(CC(=O)Nc2nc(-c3ccc4c(c3)CCN4C(=O)c3ccccc3C)c(C)s2)cc1C,inactive
19,Brc1sc2c(c1-c1nc3ccccc3s1)CCNC2,inactive
20,CC(C)(C)OC(=O)Cc1nnc(-c2cc3ccccc3[nH]2)o1,inactive
